Results as given in PubChem BioAssay AID2567 (National Center for Advancing Translational Sciences (NCATS), 2010).
Records with an inconclusive call do not appear. A number with no mark means an inactive call. Activity calls are given as the source filed them. Calls come from the whole dose curve; as a rule, active = well fitted antagonist curve with a large enough effect in the main read-out, with a control signal flat; inconclusive = small, poorly fitted or top-dose-only effect; inactive = no such curve, though single readings can be large or run the other way.

What follows are compounds tested against Neuropeptide S receptor (Homo sapiens) (UniProt Q6W5P4) (assay: Confirmation Concentration-Response Assay for Antagonists of the Neuropeptide S Receptor: Calcium Signal Transduction, SAR for Probe). Details: CHO-NPSR cells, NPS-induced calcium fluorescence, FDSS; series mostly up to 19.3 µM; activity change, negative = inhibition: at the top concentration.
Sequence of Neuropeptide S receptor (Homo sapiens) (Q6W5P4 whole entry, looked up): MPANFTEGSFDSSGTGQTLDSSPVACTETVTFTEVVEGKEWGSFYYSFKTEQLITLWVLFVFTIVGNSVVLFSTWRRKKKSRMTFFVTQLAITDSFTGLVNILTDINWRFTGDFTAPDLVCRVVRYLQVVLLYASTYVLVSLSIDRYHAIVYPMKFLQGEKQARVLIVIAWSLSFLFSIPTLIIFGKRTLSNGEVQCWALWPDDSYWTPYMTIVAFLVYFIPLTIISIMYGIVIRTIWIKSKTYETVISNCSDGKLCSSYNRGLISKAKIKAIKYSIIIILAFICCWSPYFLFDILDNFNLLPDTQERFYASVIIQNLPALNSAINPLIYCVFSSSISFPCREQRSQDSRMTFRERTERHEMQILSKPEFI
In short: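 CHO cells stably expressing human NPSR, loaded with calcium dye; compounds added, then stimulated with NPS (60 nM in stimulation reagent). Fluorescence (Ex 480, Em 520–560 nm) recorded kinetically on FDSS; AC50 from Hill fit.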

| SMILES | Potency | activity change, negative = inhibition |
| --- | --- | --- |
| COc1cccc(C2c3c(ncn(-c4ccc(C#N)cc4)c3=N)Oc3ccc4ccccc4c32)c1 (stereo unspecified) | 5.52 µM (active) | – |
| COc1ccc(C2c3ccc4ccccc4c3Oc3ncn(CCN4CCOCC4)c(=N)c32)cc1OC (stereo unspecified) | 8.74 µM (active) | – |
| CN(C)C(=O)Oc1cccc([N+](C)(C)C)c1 | – | 20.5% |
| COc1cccc(C2c3c(ncn(-c4ccc(-c5ccccc5)cc4)c3=N)Oc3ccc4ccccc4c32)c1 (stereo unspecified) | – | -6.38% [at 50.9 µM] |
| COC(=O)c1ccc(C(=O)OC)c(NC(=O)CSc2cccc[n+]2[O-])c1 | – | 17.1% |
| CCC(C)(CCN1CCOCC1)N(Cc1cc2ccccc2n(C)c1=O)C(=O)C1CCCCC1 (stereo unspecified) | 0.11 µM (active) | – |
| CCOC(=O)c1cnc(-n2nc(C)cc2C)nc1Nc1ccc(C)cc1 | – | -19.5% |
| COc1ccc(C2c3c(nc(CCc4ccccc4)[nH]c3=O)Oc3ccc4ccccc4c32)cc1OC (stereo unspecified) | – | -61.9% [at 50.9 µM] |
| COc1cccc(C2c3c(ncn(-c4ccccc4C(C)(C)C)c3=N)Oc3ccc4ccccc4c32)c1 (stereo unspecified) | 4.38 µM (active) | – |
| COc1cccc(C2c3c(ncn(-c4cccc(Cl)c4)c3=N)Oc3ccc4ccccc4c32)c1 (stereo unspecified) | 8.74 µM (active) | – |
| COc1ccc(C2c3c(N)nc(CCCc4ccccc4)nc3Oc3ccc4ccccc4c32)cc1OC (stereo unspecified) | – | -53.4% [at 50.9 µM] |
| Cc1cc2nc3ccc(=[N+](C)C)cc-3sc2cc1N | – | -7.55% |
| COc1cccc(C2c3c(ncn(-c4ccccc4Cl)c3=N)Oc3ccc4ccccc4c32)c1 (stereo unspecified) | 5.52 µM (active) | – |
| COc1ccc(C2c3c(N)nc(CCc4ccccc4)nc3Oc3ccc4ccccc4c32)cc1OC (stereo unspecified) | – | -16.8% [at 50.9 µM] |
| COc1cccc(C2c3c(ncn(-c4cccc(C)c4)c3=N)Oc3ccc4ccccc4c32)c1 (stereo unspecified) | 4.38 µM (active) | – |
| Cc1c(P(=S)(c2ccccc2)c2ccccc2)c2ccccc2n1Cc1ccccc1 | – | 52.1% [at 50.9 µM] |

| SMILES | Potency | activity change, negative = inhibition |
| --- | --- | --- |
| CC(=O)c1sc(-c2ccccc2)cc1NS(=O)(=O)c1ccccc1 | – | 19.9% |
| OC(c1ccccc1)(c1ccccc1)c1cnc2ccccn12 | – | -20.4% [at 50.9 µM] |
| CC(=O)c1sc(N/N=C\c2ccccc2O)nc1C | 1.12 µM (active) | – |
| COc1cccc(C2c3c(ncn(-c4cccnc4)c3=N)Oc3ccc4ccccc4c32)c1 (stereo unspecified) | 2.76 µM (active) | – |
| Cc1ccc(NC(=S)NNC(C)(C)C)cc1 | – | 9.85% |
| COc1cccc(C2c3c(ncn(-c4ccc(F)cc4)c3=N)Oc3ccc4ccccc4c32)c1 (stereo unspecified) | 3.48 µM (active) | – |
| NC(=S)N/N=C/c1ncc(C(F)(F)F)cc1Cl | – | -1.3% |
| CCOC(=O)c1ccc(-n2cnc3c(c2=N)C(c2cccc(OC)c2)c2c(ccc4ccccc24)O3)cc1 (stereo unspecified) | 2.76 µM (active) | – |
| COc1ccc(C2c3ccccc3Oc3ncn(CCN4CCOCC4)c(=N)c32)cc1OC (stereo unspecified) | 0.694 µM (active) | – |
| O=[N+]([O-])c1ccc(-c2nc(C(Cl)Cl)c3ccccc3n2)cc1 | – | -23.4% |
| Cc1c(C(O)(c2ccccc2)c2ccccc2)[n+]2ccccc2n1C | – | -2.71% [at 50.9 µM] |
| COc1cc(/C=C2\SC(c3ccc(C)cc3)=NC2=O)cc(OC)c1O | – | 7.8% |
| Cc1c(P(=S)(c2ccccc2)c2ccccc2)[n+]2ccccc2n1CC(=O)c1ccccc1 | 2.76 µM (active) | – |
| COc1cccc(C2c3c(ncn(-c4ccc5c(c4)OCO5)c3=N)Oc3ccc4ccccc4c32)c1 (stereo unspecified) | 0.552 µM (active) | – |
| COc1cccc(C2c3c(ncn(-c4ccccc4-c4ccccc4)c3=N)Oc3ccc4ccccc4c32)c1 (stereo unspecified) | – | -65.7% [at 50.9 µM] |
